Assay results: PMC9911399, “Two distinct binding modes provide the RNA-binding protein RbFox with extraordinary sequence specificity”
Substitutions are numbered along the chain they refer to; changes in the protein carry UniProt numbers. The full ranking holds about 16,000 sequences; the median of “ka relative to ugcaugu” is about 0.096, and the highest 2% start at about 0.35. The entries come from a sample that favours the highest values as a whole.

T1: RBFOX1 RRM RbFoxmut (Fox-RRM*) (Homo sapiens, UniProt Q9NWB1 109-208, R118D;E147R;N151S;E152T)
T1 sequence: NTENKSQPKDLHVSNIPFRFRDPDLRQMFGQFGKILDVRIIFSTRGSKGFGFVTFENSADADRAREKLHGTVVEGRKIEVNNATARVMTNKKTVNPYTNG

B1: GAUUAAU (DNA:RNA)
RNA: GGGAGACCGGAAUUCAGAUUGUCCGAUUAAUUUAAAUCCCGUCGUAGCCACCA
DNA 1: CAATCTGAATTCCGGTCTCCC
DNA 2: TGGTGGCTACGACGGGATT
B2: UUGCUUC (DNA:RNA)
RNA: GGGAGACCGGAAUUCAGAUUGUCCUUGCUUCUUAAAUCCCGUCGUAGCCACCA
DNA 1: CAATCTGAATTCCGGTCTCCC
DNA 2: TGGTGGCTACGACGGGATT
B3: AGAGUCA (DNA:RNA)
RNA: B2 RNA with U25A, U26G, G27A, C28G, U30C, C31A
DNA 1: CAATCTGAATTCCGGTCTCCC
DNA 2: TGGTGGCTACGACGGGATT
B4: UCCAGUA (DNA:RNA)
RNA: B2 RNA with U26C, G27C, C28A, U29G, C31A
DNA 1: CAATCTGAATTCCGGTCTCCC
DNA 2: TGGTGGCTACGACGGGATT
B5: GAAUGUC (DNA:RNA)
RNA: B1 RNA with U27A, A29G, A30U, U31C
DNA 1: CAATCTGAATTCCGGTCTCCC
DNA 2: TGGTGGCTACGACGGGATT
B6: GACCGUC (DNA:RNA)
RNA: B2 RNA with U25G, U26A, G27C, U29G
DNA 1: CAATCTGAATTCCGGTCTCCC
DNA 2: TGGTGGCTACGACGGGATT
B7: GAAAAUG (DNA:RNA)
RNA: B1 RNA with U27A, U28A, A30U, U31G
DNA 1: CAATCTGAATTCCGGTCTCCC
DNA 2: TGGTGGCTACGACGGGATT
B8: AAAGCCU (DNA:RNA)
RNA: B1 RNA with G25A, U27A, U28G, A29C, A30C
DNA 1: CAATCTGAATTCCGGTCTCCC
DNA 2: TGGTGGCTACGACGGGATT
B9: CUAUCCC (DNA:RNA)
RNA: B2 RNA with U25C, G27A, C28U, U29C, U30C
DNA 1: CAATCTGAATTCCGGTCTCCC
DNA 2: TGGTGGCTACGACGGGATT
B10: GAAGAAU (DNA:RNA)
RNA: B1 RNA with U27A, U28G
DNA 1: CAATCTGAATTCCGGTCTCCC
DNA 2: TGGTGGCTACGACGGGATT
B11: CGUUAUG (DNA:RNA)
RNA: B1 RNA with G25C, A26G, A30U, U31G
DNA 1: CAATCTGAATTCCGGTCTCCC
DNA 2: TGGTGGCTACGACGGGATT
B12: CGUUCGG (DNA:RNA)
RNA: B1 RNA with G25C, A26G, A29C, A30G, U31G
DNA 1: CAATCTGAATTCCGGTCTCCC
DNA 2: TGGTGGCTACGACGGGATT
B13: GGUUAUG (DNA:RNA)
RNA: B1 RNA with A26G, A30U, U31G
DNA 1: CAATCTGAATTCCGGTCTCCC
DNA 2: TGGTGGCTACGACGGGATT
B14: GUUCGGG (DNA:RNA)
RNA: B1 RNA with A26U, U28C, A29G, A30G, U31G
DNA 1: CAATCTGAATTCCGGTCTCCC
DNA 2: TGGTGGCTACGACGGGATT
B15: CGGUUCG (DNA:RNA)
RNA: B2 RNA with U25C, U26G, C28U, U30C, C31G
DNA 1: CAATCTGAATTCCGGTCTCCC
DNA 2: TGGTGGCTACGACGGGATT
B16: GGUUCGG (DNA:RNA)
RNA: B1 RNA with A26G, A29C, A30G, U31G
DNA 1: CAATCTGAATTCCGGTCTCCC
DNA 2: TGGTGGCTACGACGGGATT
B17: GUCCCGG (DNA:RNA)
RNA: B2 RNA with U25G, G27C, U29C, U30G, C31G
DNA 1: CAATCTGAATTCCGGTCTCCC
DNA 2: TGGTGGCTACGACGGGATT
B18: GGGUUCG (DNA:RNA)
RNA: B1 RNA with A26G, U27G, A29U, A30C, U31G
DNA 1: CAATCTGAATTCCGGTCTCCC
DNA 2: TGGTGGCTACGACGGGATT
B19: GGGGUUC (DNA:RNA)
RNA: B2 RNA with U25G, U26G, C28G
DNA 1: CAATCTGAATTCCGGTCTCCC
DNA 2: TGGTGGCTACGACGGGATT
B20: GUAAAAU (DNA:RNA)
RNA: B1 RNA with A26U, U27A, U28A
DNA 1: CAATCTGAATTCCGGTCTCCC
DNA 2: TGGTGGCTACGACGGGATT
B21: GGCCGCA (DNA:RNA)
RNA: B1 RNA with A26G, U27C, U28C, A29G, A30C, U31A
DNA 1: CAATCTGAATTCCGGTCTCCC
DNA 2: TGGTGGCTACGACGGGATT
B22: CCUGUUG (DNA:RNA)
RNA: B2 RNA with U25C, U26C, G27U, C28G, C31G
DNA 1: CAATCTGAATTCCGGTCTCCC
DNA 2: TGGTGGCTACGACGGGATT
B23: AGGGCAC (DNA:RNA)
RNA: B2 RNA with U25A, U26G, C28G, U29C, U30A
DNA 1: CAATCTGAATTCCGGTCTCCC
DNA 2: TGGTGGCTACGACGGGATT
B24: UAGCUUA (DNA:RNA)
RNA: B2 RNA with U26A, C31A
DNA 1: CAATCTGAATTCCGGTCTCCC
DNA 2: TGGTGGCTACGACGGGATT
B25: GUUAGGG (DNA:RNA)
RNA: B1 RNA with A26U, U28A, A29G, A30G, U31G
DNA 1: CAATCTGAATTCCGGTCTCCC
DNA 2: TGGTGGCTACGACGGGATT
B26: ACCGGAG (DNA:RNA)
RNA: B1 RNA with G25A, A26C, U27C, U28G, A29G, U31G
DNA 1: CAATCTGAATTCCGGTCTCCC
DNA 2: TGGTGGCTACGACGGGATT
B27: AAUUGGC (DNA:RNA)
RNA: B1 RNA with G25A, A29G, A30G, U31C
DNA 1: CAATCTGAATTCCGGTCTCCC
DNA 2: TGGTGGCTACGACGGGATT
B28: ACCACUC (DNA:RNA)
RNA: B2 RNA with U25A, U26C, G27C, C28A, U29C
DNA 1: CAATCTGAATTCCGGTCTCCC
DNA 2: TGGTGGCTACGACGGGATT
B29: CUGUAUC (DNA:RNA)
RNA: B2 RNA with U25C, C28U, U29A
DNA 1: CAATCTGAATTCCGGTCTCCC
DNA 2: TGGTGGCTACGACGGGATT
B30: CGUCAUG (DNA:RNA)
RNA: B1 RNA with G25C, A26G, U28C, A30U, U31G
DNA 1: CAATCTGAATTCCGGTCTCCC
DNA 2: TGGTGGCTACGACGGGATT
B31: UGUUAUG (DNA:RNA)
RNA: B1 RNA with G25U, A26G, A30U, U31G
DNA 1: CAATCTGAATTCCGGTCTCCC
DNA 2: TGGTGGCTACGACGGGATT
B32: UGUCAUG (DNA:RNA)
RNA: B2 RNA with U26G, G27U, U29A, C31G
DNA 1: CAATCTGAATTCCGGTCTCCC
DNA 2: TGGTGGCTACGACGGGATT
B33: UGUAUCU (DNA:RNA)
RNA: B1 RNA with G25U, A26G, U28A, A29U, A30C
DNA 1: CAATCTGAATTCCGGTCTCCC
DNA 2: TGGTGGCTACGACGGGATT
B34: UAUGUCG (DNA:RNA)
RNA: B1 RNA with G25U, U28G, A29U, A30C, U31G
DNA 1: CAATCTGAATTCCGGTCTCCC
DNA 2: TGGTGGCTACGACGGGATT
B35: UGUCCUG (DNA:RNA)
RNA: B2 RNA with U26G, G27U, U29C, C31G
DNA 1: CAATCTGAATTCCGGTCTCCC
DNA 2: TGGTGGCTACGACGGGATT
B36: UGUCAUC (DNA:RNA)
RNA: B2 RNA with U26G, G27U, U29A
DNA 1: CAATCTGAATTCCGGTCTCCC
DNA 2: TGGTGGCTACGACGGGATT
B37: CGUCCUG (DNA:RNA)
RNA: B2 RNA with U25C, U26G, G27U, U29C, C31G
DNA 1: CAATCTGAATTCCGGTCTCCC
DNA 2: TGGTGGCTACGACGGGATT
B38: UGUUAUC (DNA:RNA)
RNA: B1 RNA with G25U, A26G, A30U, U31C
DNA 1: CAATCTGAATTCCGGTCTCCC
DNA 2: TGGTGGCTACGACGGGATT
B39: GGCUAUC (DNA:RNA)
RNA: B1 RNA with A26G, U27C, A30U, U31C
DNA 1: CAATCTGAATTCCGGTCTCCC
DNA 2: TGGTGGCTACGACGGGATT
B40: GGCUAUG (DNA:RNA)
RNA: B1 RNA with A26G, U27C, A30U, U31G
DNA 1: CAATCTGAATTCCGGTCTCCC
DNA 2: TGGTGGCTACGACGGGATT

These binders were tested against T1, RBFOX1 RRM RbFoxmut (Fox-RRM*) (assay: EMSA; HiTS-Eq, 1 nM pool, 10 min; buffer printed only for the single-RNA assays: 10 mM Tris pH 7.5, 150 mM NaCl, 3.4 mM EDTA, 0.001% NP-40, 30 C). Settings: tags: His6 N-terminal (pET28a); label: 5' 32P.
In short: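 Purified RbFox RRM, wild type or mutant, was incubated for 10 min in 50 µL with 1 nM of a 5′-radiolabelled RNA pool carrying 7 randomized nucleotides, whose flanks were annealed to DNA oligonucleotides, over a series of increasing protein concentrations. Unbound RNA was resolved on 8% native PAGE, cut out, reverse-transcribed, barcoded by PCR and sequenced on an Illumina HiSeq 2500. Relative association constants were derived from changes in read counts for each RNA species versus the control reaction and normalised to the cognate motif.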

Binder	binding signal
B1	0.0998 KA relative to UGCAUGU
B2	0.157 KA relative to UGCAUGU
B3	0.106 KA relative to UGCAUGU
B4	0.135 KA relative to UGCAUGU
B5	0.55 KA relative to UGCAUGU
B6	0.0863 KA relative to UGCAUGU
B7	0.1 KA relative to UGCAUGU
B8	0.0705 KA relative to UGCAUGU
B9	0.0664 KA relative to UGCAUGU
B10	0.0873 KA relative to UGCAUGU
B11	0.269 KA relative to UGCAUGU
B12	0.115 KA relative to UGCAUGU
B13	0.585 KA relative to UGCAUGU
B14	0.0874 KA relative to UGCAUGU
B15	0.371 KA relative to UGCAUGU
B16	0.126 KA relative to UGCAUGU
B17	0.0859 KA relative to UGCAUGU
B18	0.4 KA relative to UGCAUGU
B19	0.239 KA relative to UGCAUGU
B20	0.0936 KA relative to UGCAUGU

Binder	binding signal
B21	0.107 KA relative to UGCAUGU
B22	0.136 KA relative to UGCAUGU
B23	0.0707 KA relative to UGCAUGU
B24	0.134 KA relative to UGCAUGU
B25	0.0712 KA relative to UGCAUGU
B26	0.0806 KA relative to UGCAUGU
B27	0.114 KA relative to UGCAUGU
B28	0.0459 KA relative to UGCAUGU
B29	0.362 KA relative to UGCAUGU
B30	0.275 KA relative to UGCAUGU
B31	1.04 KA relative to UGCAUGU
B32	0.597 KA relative to UGCAUGU
B33	0.296 KA relative to UGCAUGU
B34	0.133 KA relative to UGCAUGU
B35	0.133 KA relative to UGCAUGU
B36	0.183 KA relative to UGCAUGU
B37	0.132 KA relative to UGCAUGU
B38	0.351 KA relative to UGCAUGU
B39	0.226 KA relative to UGCAUGU
B40	0.405 KA relative to UGCAUGU
